# PubChem BioAssay
# Calls of active or inactive are those of the source.
# Experiments:
# [1] = E. coli DRC41 culture turbidity changes, primary screen, E. coli filamentation inducer project, strain DRC41, OD650, 48 h (AID 1152);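 further: E. coli MC1000 strain DRC41 lacking acrAB efflux pump and sulA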; conditions: E. coli DRC41 (acrAB sulA), higher = more signal, called active from +8 up or from −8 down
# [2] = small-molecule binders of probe aLefty1, primary screen, biochemical, small-molecule microarray, 635/667 nm fluorescence (AID 1153); conditions: higher = more signal;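 further: score merges spot fluorescence with signal-to-noise ratio from the scanned slide images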
# [3] = PSAC antagonists in infected red cells, primary screen, cell-based, P. falciparum Indochina, OD700, 1 h (AID 1154); conditions: P. falciparum Indochina infected RBC osmotic lysis, higher = more signal, called active from +8 up or from −8 down
# [4] = PSAC antagonists in infected red cells, primary screen, cell-based, P. falciparum Indochina, OD700, 2 h (AID 1155);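 further: lysis reports solute entry through the parasite surface anion channel PSAC; channel blockers reduce lysis of infected cells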; conditions: P. falciparum Indochina infected erythrocytes, osmotic lysis OD700; higher = more signal, called active from +8 up or from −8 down
# [5] = osmotic lysis modulators in infected erythrocytes, primary screen, PSAC antagonist project, cell-based, P. falciparum Indochina, OD700, 3 h (AID 1156); conditions: higher = more signal, called active from +8 up or from −8 down
# [6] = PSAC antagonists in infected red cells, primary screen, cell-based, P. falciparum Indochina, OD700, 18 h (AID 1157); conditions: P. falciparum Indochina infected erythrocytes, osmotic lysis OD700, 18 h; higher = more signal, called active from +8 up or from −8 down
# [7] = modulators of S6 phosphorylation in cells, primary screen, cell-based, A549, cytoblot, luminescence, serum-stimulated (AID 1158); conditions: A549 phospho-S6 cytoblot, 5 h, higher = more signal;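 further: serum-stimulated A549 lung adenocarcinoma cells; signal is phosphorylated S6 detected by cytoblot immunostaining with HRP secondary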
# [8] = molecular target: NADPH oxidase 2 (Homo sapiens) (UniProt P04839); experiment: NOX2-dependent H2O2 signal modulators, primary screen, NOX inhibitor project, cell-based, HEK293-NOX2, PMA-stimulated, Amplex Red fluorescence (AID 1159); conditions: 45 min, higher = more signal, called active from +8 up or from −8 down; further: test concentration not given here
# Sequence of NADPH oxidase 2 (Homo sapiens) (P04839 whole entry, looked up): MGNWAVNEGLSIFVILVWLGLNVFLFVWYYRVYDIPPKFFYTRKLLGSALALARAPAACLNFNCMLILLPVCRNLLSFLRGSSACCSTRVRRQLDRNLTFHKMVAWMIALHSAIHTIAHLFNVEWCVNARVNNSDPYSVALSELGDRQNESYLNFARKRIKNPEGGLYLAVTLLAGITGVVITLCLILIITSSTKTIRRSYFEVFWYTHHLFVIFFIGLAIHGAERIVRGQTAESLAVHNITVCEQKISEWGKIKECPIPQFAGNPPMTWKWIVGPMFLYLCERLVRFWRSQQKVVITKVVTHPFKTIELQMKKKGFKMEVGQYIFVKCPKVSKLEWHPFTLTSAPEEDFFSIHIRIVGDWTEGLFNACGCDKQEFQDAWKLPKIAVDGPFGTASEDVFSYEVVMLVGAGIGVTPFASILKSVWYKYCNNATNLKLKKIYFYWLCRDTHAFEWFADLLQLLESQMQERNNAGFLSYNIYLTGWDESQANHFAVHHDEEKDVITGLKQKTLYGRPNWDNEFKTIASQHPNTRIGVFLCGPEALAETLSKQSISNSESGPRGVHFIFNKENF
# [9] = molecular target: NADPH oxidase 4 (Homo sapiens) (UniProt Q9NPH5); experiment: NOX4-dependent H2O2 signal modulators, primary screen, NOX inhibitor project, cell-based, HEK293-NOX4, tetracycline-induced, Amplex Red fluorescence (AID 1160); conditions: 45 min, higher = more signal, called active from +8 up or from −8 down
# Sequence of NADPH oxidase 4 (Homo sapiens) (Q9NPH5 whole entry, looked up): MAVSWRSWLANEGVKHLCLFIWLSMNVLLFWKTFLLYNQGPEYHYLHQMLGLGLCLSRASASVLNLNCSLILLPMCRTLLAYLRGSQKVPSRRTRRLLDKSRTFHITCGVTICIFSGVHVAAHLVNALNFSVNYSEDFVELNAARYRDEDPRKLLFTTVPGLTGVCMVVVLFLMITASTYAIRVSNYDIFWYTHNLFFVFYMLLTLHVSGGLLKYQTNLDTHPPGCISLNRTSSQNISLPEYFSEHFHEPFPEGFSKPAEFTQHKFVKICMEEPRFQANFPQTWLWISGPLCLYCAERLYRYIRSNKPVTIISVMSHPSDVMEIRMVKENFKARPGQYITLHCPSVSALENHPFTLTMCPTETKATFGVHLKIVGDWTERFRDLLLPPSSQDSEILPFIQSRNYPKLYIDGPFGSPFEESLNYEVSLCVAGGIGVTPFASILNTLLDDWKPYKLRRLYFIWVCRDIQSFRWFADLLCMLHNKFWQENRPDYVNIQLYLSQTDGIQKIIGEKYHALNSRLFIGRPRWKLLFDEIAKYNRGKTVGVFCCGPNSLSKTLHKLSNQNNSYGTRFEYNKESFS
# [10] = molecular target: NADPH oxidase 5 (Homo sapiens) (UniProt Q96PH1); experiment: NOX5-dependent H2O2 signal modulators, primary screen, NOX inhibitor project, cell-based, HEK293-NOX5, Amplex Red fluorescence (AID 1161); conditions: HEK293-NOX5, ionomycin, 45 min, higher = more signal
# Sequence of NADPH oxidase 5 (Homo sapiens) (Q96PH1 whole entry, looked up): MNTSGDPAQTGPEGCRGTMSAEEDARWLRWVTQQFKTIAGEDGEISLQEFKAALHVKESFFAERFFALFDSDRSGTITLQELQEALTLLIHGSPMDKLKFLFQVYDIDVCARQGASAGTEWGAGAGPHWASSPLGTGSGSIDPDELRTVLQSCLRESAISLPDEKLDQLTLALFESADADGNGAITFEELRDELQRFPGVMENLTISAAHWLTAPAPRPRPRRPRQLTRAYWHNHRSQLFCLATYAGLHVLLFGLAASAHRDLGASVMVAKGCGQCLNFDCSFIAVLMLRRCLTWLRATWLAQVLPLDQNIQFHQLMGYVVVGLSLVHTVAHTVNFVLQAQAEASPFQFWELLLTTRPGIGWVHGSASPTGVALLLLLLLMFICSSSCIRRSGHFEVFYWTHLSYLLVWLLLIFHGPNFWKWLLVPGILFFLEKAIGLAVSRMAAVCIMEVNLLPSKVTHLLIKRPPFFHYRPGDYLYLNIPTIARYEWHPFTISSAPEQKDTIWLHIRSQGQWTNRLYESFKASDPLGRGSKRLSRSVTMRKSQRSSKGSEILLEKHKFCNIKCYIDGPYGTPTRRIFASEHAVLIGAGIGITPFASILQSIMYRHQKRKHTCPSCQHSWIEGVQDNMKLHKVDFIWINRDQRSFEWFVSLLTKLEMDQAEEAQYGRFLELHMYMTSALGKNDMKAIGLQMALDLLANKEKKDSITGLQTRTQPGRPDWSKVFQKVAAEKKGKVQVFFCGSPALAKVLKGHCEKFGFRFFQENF
# [11] = A549 cell viability effects, profiling panel, calcein-AM fluorescence, 48 h, basal (AID 1162); conditions: higher = more signal; further: test concentration not given here
# [12] = adipocyte viability effects, profiling panel, cell-based, 3T3-L1 adipocytes, calcein-AM fluorescence, 48 h, basal (AID 1163); conditions: 3T3-L1 adipocytes viability, higher = more signal; further: test concentration not given here
# [13] = HepG2 cell viability effects, profiling panel, calcein-AM fluorescence, 48 h, basal (AID 1164); conditions: higher = more signal; further: test concentration not given here
# [14] = MM1S cell viability effects, profiling panel, calcein-AM fluorescence, 48 h, basal (AID 1165); conditions: higher = more signal;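 further: viability of MM1S multiple myeloma cells under basal unstimulated conditions; test concentration not given here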
# [15] = basal RPMI8226 viability, no added stimulus, profiling panel, cell-based, calcein-AM fluorescence, 48 h, PK04 Diversity Set (AID 1166); conditions: RPMI8226 myeloma viability, higher = more signal;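 further: cells grown under basal conditions without added stimulus; test concentration not given here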
# [16] = basal HepG2 mitochondrial membrane potential changes, profiling panel, cell-based, JC-1 fluorescence, 24 h, 100 nL compound (AID 1167); conditions: higher = more signal; further: test concentration not given here
# [17] = basal 3T3-L1 adipocyte mitochondrial potential changes, profiling panel, cell-based, JC-1 fluorescence, 3T3-L1 adipocytes, 24 h, 100 nL compound (AID 1168); conditions: JC-1 mitochondrial fluorescence, higher = more signal, called active from +8 up or from −8 down; further: test concentration not given here
# [18] = basal RPMI8226 mitochondrial membrane potential changes, profiling panel, cell-based, JC-1 fluorescence, 24 h, 100 nL compound (AID 1169); conditions: RPMI8226 myeloma, JC-1 mitochondrial potential fluorescence, higher = more signal; further: test concentration not given here
# [19] = basal MM1S mitochondrial membrane potential changes, profiling panel, cell-based, JC-1 fluorescence, 24 h, 100 nL compound (AID 1170); conditions: higher = more signal; further: test concentration not given here
# [20] = A549 lung cancer cell viability effects, profiling panel, resazurin fluorescence, 24 h, PK04 Diversity Set (AID 1171); conditions: higher = more signal, called active from +8 up or from −8 down; further: test concentration not given here
SMILES,z-score [1],composite z-score [2],z-score [3],z-score [4],z-score [5],z-score [6],z-score [7],z-score [8],z-score [9],z-score [10],z-score [11],z-score [12],z-score [13],z-score [14],z-score [15],z-score [16],z-score [17],z-score [18],z-score [19],z-score [20]
C[C@H]1CC[C@H]2C(=O)N[C@H](Cc3ccccc3)C(=O)N2[C@@H]1c1ccccc1,0.584 (inactive),-0.108,-0.189 (inactive),0.405 (inactive),-0.304 (inactive),0.294 (inactive),-0.0623,0.727 (inactive),-0.32 (inactive),-0.119,-0.103,0.283,0.194,-0.643,0.0185,0.399,-0.556 (inactive),0.471,1.28,-0.232 (inactive)
COC(=O)[C@@H]1CC[C@H](C)[C@@H](c2ccc(C)cc2)N1C(=O)c1ccc(C=NO[C@@H](C)c2cc(-c3c(C)cc(C)cc3C)no2)cc1,0.934 (inactive),-0.242,1.12 (inactive),0.804 (inactive),0.894 (inactive),0.662 (inactive),0.677,0.564 (inactive),0.945 (inactive),0.406,0.203,-0.576,1.38,-0.56,0.148,3.24,0.161 (inactive),0.239,-0.749,-0.462 (inactive)
CCO[C@H](c1cc(OC)cc([N+](=O)[O-])c1OC)[C@H](C)[C@@H](OC)[C@H](C)C=CCC(=O)OC,-0.321 (inactive),0.0367,2.26 (inactive),0.282 (inactive),0.528 (inactive),0.318 (inactive),-0.421,-1.73 (inactive),-0.442 (inactive),-1.11,0.207,-0.402,0.513,0.0601,0.824,-0.524,-0.476 (inactive),-0.441,-0.236,0.319 (inactive)
C#CCCCON=C1C[C@@H](O)[C@@H](O)[C@@H]2[C@@H]3C(=O)N([C@@H](C)c4ccccc4)C(=O)[C@@H]3CC[C@@H]12,0.0467 (inactive),0.0824,0.433 (inactive),0.186 (inactive),-0.195 (inactive),-0.139 (inactive),-0.507,0.362 (inactive),0.574 (inactive),-0.132,0.241,-0.532,-0.47,-0.597,-0.337,-0.998,-0.377 (inactive),0.462,-0.968,-0.378 (inactive)
C=CC[C@@H]1C=CC(ON=C(C)C)[C@@H](CO)O1 (stereo not given in full),-1.85 (inactive),-0.147,0.42 (inactive),0.81 (inactive),-0.316 (inactive),0.195 (inactive),-0.0323,-0.202 (inactive),-0.173 (inactive),0.264,1.08,-0.521,0.389,0.255,-0.153,-0.459,-0.346 (inactive),0.00663,-0.644,-0.816 (inactive)
CON=C[C@@H](OC)[C@H](C)C=CCC(=O)OC,-2.24 (inactive),-0.316,0.0283 (inactive),0.325 (inactive),-0.779 (inactive),0.22 (inactive),0.279,0.592 (inactive),0.358 (inactive),-0.945,-0.0933,-0.105,0.262,0.253,0.205,-0.34,-1.2 (inactive),0.673,0.856,0.213 (inactive)
CC(CCC(=O)OC[C@H]1O[C@H](C#Cc2ccccc2)C=C[C@@H]1Oc1ccc(C)cc1)=NO[C@H](C)c1cn([C@@H]2COC[C@H]2O)nn1,-0.6 (inactive),-0.191,26.8 (active),3.78 (inactive),1.38 (inactive),-0.643 (inactive),1.2,-2.39 (inactive),-0.358 (inactive),-3.36,1.28,0.0119,0.669,-1.57,-2,-0.662,-4.6e-05 (inactive),-0.072,-1.1,-1.25 (inactive)
COc1ccc(COC(=O)NN=C2C[C@@H](O)[C@@H](O)[C@@H]3[C@@H]4C(=O)N(C[C@@H]5CCCO5)C(=O)[C@@H]4CC[C@@H]23)cc1,1.08 (inactive),-0.235,3.44 (inactive),0.415 (inactive),1.3 (inactive),0.18 (inactive),-0.0088,-0.682 (inactive),0.995 (inactive),-0.0772,0.795,-0.825,0.245,-0.657,0.51,0.567,0.658 (inactive),-0.252,-1.38,-0.547 (inactive)
CCN1C(=O)[C@H]2[C@H]3[C@H](O)[C@H](O)CC(=NO[C@@H]4O[C@H](COC(C)=O)[C@@H](OC(C)=O)[C@H](OC(C)=O)[C@H]4OC(C)=O)[C@@H]3CC[C@H]2C1=O,0.59 (inactive),0.227,0.202 (inactive),0.195 (inactive),-0.519 (inactive),0.319 (inactive),-0.639,0.357 (inactive),0.722 (inactive),-0.0344,0.13,-0.81,-0.145,-1.29,-1.05,-0.611,-1.51 (inactive),0.69,-0.654,-0.959 (inactive)
